In PubChem BioAssay AID376 (PDSP, 2006):
The campaign covered roughly 2,000 compounds. About 250 (12%) were called active. The entries come from a sample that favours actives as a whole. A number with no mark means an inactive call. No stated cut-off is given here; in the data, active means hERG blockade below about -20% or above about 20%; inactive means in between.

Each compound was assayed against Voltage-gated inwardly rectifying potassium channel KCNH2 (Homo sapiens) (UniProt Q12809) (assay: KCNH2 potassium channel function modulators, cell-based (AID 376;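 further: 0% = buffer alone and 100% = reference blocker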)). Details: hERG-expressing cells, channel activity single-concentration screen; concentration not given here.
Sequence of Voltage-gated inwardly rectifying potassium channel KCNH2 (Homo sapiens) (Q12809 whole entry, looked up): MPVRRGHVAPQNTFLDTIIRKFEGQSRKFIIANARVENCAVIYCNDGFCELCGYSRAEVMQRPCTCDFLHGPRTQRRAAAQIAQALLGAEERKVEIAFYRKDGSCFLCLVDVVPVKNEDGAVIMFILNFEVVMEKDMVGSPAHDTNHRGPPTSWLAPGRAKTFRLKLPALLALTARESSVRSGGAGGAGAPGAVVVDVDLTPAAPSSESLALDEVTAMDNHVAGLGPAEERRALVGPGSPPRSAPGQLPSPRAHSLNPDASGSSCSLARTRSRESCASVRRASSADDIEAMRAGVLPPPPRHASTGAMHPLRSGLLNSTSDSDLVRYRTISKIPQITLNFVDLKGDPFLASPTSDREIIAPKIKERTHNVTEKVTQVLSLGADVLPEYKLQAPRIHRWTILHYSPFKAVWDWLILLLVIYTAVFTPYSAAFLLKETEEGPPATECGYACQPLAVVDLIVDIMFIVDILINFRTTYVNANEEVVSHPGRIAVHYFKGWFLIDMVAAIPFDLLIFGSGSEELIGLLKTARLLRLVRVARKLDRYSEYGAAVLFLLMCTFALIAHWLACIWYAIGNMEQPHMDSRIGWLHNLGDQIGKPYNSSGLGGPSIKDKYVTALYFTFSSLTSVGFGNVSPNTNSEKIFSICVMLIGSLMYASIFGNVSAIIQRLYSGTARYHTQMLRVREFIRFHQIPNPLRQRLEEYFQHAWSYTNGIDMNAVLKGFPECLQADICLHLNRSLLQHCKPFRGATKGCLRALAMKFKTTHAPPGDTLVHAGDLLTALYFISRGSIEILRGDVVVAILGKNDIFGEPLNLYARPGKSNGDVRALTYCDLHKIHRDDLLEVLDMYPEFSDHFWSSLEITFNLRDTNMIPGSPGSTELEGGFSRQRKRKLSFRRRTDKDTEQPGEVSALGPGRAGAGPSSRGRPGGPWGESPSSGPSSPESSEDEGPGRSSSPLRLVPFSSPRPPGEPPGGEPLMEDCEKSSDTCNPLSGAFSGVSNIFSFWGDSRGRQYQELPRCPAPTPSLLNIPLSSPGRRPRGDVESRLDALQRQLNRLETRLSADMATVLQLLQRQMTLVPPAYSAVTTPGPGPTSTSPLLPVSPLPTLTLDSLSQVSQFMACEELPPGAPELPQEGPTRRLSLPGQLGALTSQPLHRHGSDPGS

Going from `NC(CNO)C(=O)O` (stereo not drawn) to `O=CNC(Cc1cnc[nH]1)C(=O)O` (stereo not drawn), the hERG blockade rises from -10.6% to -6.41%.

First: Nc1nc2c(ncn2C2C=CC(CO)C2)c(=O)[nH]1 (stereo not drawn)
Second: COc1nc(N)nc2c1ncn2C1CC(O)C(CO)O1 (stereo not drawn)
The hERG blockade of the first is lower: 1.77% for the first, 12% for the second.

Going from `CN1CCCC1c1cccnc1.O=C(O)c1ccccc1O.O=C([OH2+])c1ccccc1O.O=C([OH2+])c1ccccc1O.[Mn+2]` (stereo not drawn) to `CN1CCCC1c1cccnc1.O=C(O)c1ccccc1O.O=C([OH2+])c1ccccc1O.O=C([OH2+])c1ccccc1O.O=C([OH2+])c1ccccc1O.[Mn+2]` (stereo not drawn), the hERG blockade rises from 13.4% to 15.5%.

Compared with `O=C(O)CCSc1ncnc2nc[nH]c12`, `CCC(Nc1ncnc2nc[nH]c12)C(=O)O` (stereo not drawn) is lower in hERG blockade: 2.65% for the first, -0.207% for the second.

First: N=C(c1ccc2ccccc2c1)c1ccccc1Cc1ccccc1
Second: c1ccc2c(CSCc3cccc4ccccc34)cccc2c1
The hERG blockade of the first is lower: 9.45% for the first, 13.9% for the second.

First: CC1(CCOCc2ccccc2)NC(=O)NC1=O (stereo not drawn)
Second: NCc1nnn(Cc2ccccc2)c1N
The hERG blockade of the first is lower: -3.15% for the first, 0.879% for the second.

First: COc1ccc(C=C(C#N)C(N)=O)cc1OC
Second: Cc1cc(OCC(=O)O)c(Cl)cc1Cl
The hERG blockade of the first is higher: 4.46% for the first, 3.22% for the second.

Compared with `Nc1nc(N)nc(CCCCc2nc(N)nc(N)n2)n1`, `Cc1ncc(CN=Cc2ccc(Cl)cc2)c(N)n1` is lower in hERG blockade: 8.11% for the first, 6.55% for the second.

Compared with `CC1(C(=O)O)CCCC1C(=O)O` (stereo not drawn), `CC1CC2C3CCC4=CC(=O)C=CC4(C)C3(Cl)C(Cl)CC2(C)C1(O)C(=O)COP(=O)(O)O` (stereo not drawn) is higher in hERG blockade: 0.951% for the first, 10.3% for the second.

First: O=c1ccnc(SCc2ccc(Cl)cc2)[nH]1
Second: Nc1ccccc1SCc1csc(-c2ccc(Cl)cc2)n1
The hERG blockade of the first is lower: -3.26% for the first, 4.83% for the second.

First: O=S(=O)(CC(O)C(Cl)(Cl)Cl)NNc1ccccc1 (stereo not drawn)
Second: O=C(CC(=O)c1ccncc1)c1ccccc1
The hERG blockade of the first is lower: -8.3% for the first, 10.3% for the second.

Compared with `Nc1ccc(N=Nc2c(S(=O)(=O)O)cc3ccccc3c2S(=O)(=O)O)cc1`, `O=S(=O)(O)c1cc(N=Nc2cccc3ccccc23)c(O)c2ncccc12` is higher in hERG blockade: 5.01% for the first, 10.6% for the second.

First: S=C(S)NCCN1CCNCC1
Second: O=CN1CCN(CC(O)CN2CCCCC2)CC1 (stereo not drawn)
The hERG blockade of the first is higher: 6.35% for the first, -4.54% for the second.

First: CN(C)CC1CCCC(CN(C)C)C1=O (stereo not drawn)
Second: CN(C)CN1C(=O)SC(=C2C(=O)N(CN(C)C)c3ccccc32)C1=O
The hERG blockade of the first is lower: -6% for the first, -4.39% for the second.

Going from `O=C1c2ccccc2C(=O)N1c1ccc(Cc2ccc(N3C(=O)c4ccccc4C3=O)cc2)cc1` to `O=c1[nH]c(=S)[nH]c(-c2ccccc2)c1Cc1c(O)ccc2ccccc12`, the hERG blockade rises from -0.893% to -0.358%.

First: O=C(O)C=CC(=O)Nc1ccccn1
Second: O=C(O)CCCCn1cnc2c(=S)nc[nH]c21
The hERG blockade of the first is lower: 5.5% for the first, 6.53% for the second.

First: S=c1nc[nH]c2c1ncn2Cc1ccco1
Second: OCC1CCCC(n2cnc3c(=S)nc[nH]c32)O1 (stereo not drawn)
The hERG blockade of the first is lower: -15.9% for the first, -13.5% for the second.

First: CC(C)c1cc(C(F)(F)F)nc(NNc2nc(C(C)C)cc(C(F)(F)F)n2)n1
Second: CC(Br)C(=O)c1ccc2cc(Br)c3ccccc3c2c1 (stereo not drawn)
The hERG blockade of the first is lower: 7.39% for the first, 8.72% for the second.

Going from `O=C(O)c1c2c(c(O)c3c1CN(C1CCCCC1)CO3)OCN(C1CCCCC1)C2` to `CC12CCC3c4ccc(O)cc4CCC3C1CCC2OC(=O)CCC1CCCC1` (stereo not drawn), the hERG blockade rises from -1.92% to 6.8%.

Going from `C[N+](C)(C)CCCSc1nc2ccccc2[nH]1` to `c1ccc2c(c1)-c1nc3ccccc3cc1C2N1CCOCC1` (stereo not drawn), the hERG blockade falls from 6.28% to -9.86%.

Compared with `CC(CCC(=O)O)(c1cc(Br)c(O)c(Br)c1)c1cc(Br)c(O)c(Br)c1`, `CCCS(=O)(=O)O` is lower in hERG blockade: 5.39% for the first, -0.642% for the second.

For `CN1CCCC1c1cccnc1.O=C(O)c1ccccc1O.O=C([OH2+])c1ccccc1O.O=C([OH2+])c1ccccc1O.O=C([OH2+])c1ccccc1O.[Cu+2]` (stereo not drawn), the hERG blockade was 26% (active).
For `COc1ccc(C[N+](C)(C)N)cc1OC`, the hERG blockade was -25.5% (active).
With `O=S(=O)(O)c1cc(N=[N+]([O-])c2cc(S(=O)(=O)O)c3ccccc3c2)cc2ccccc12` the hERG blockade was 20.3% (active).
In the case of `CN(C)CC1CCC2=C(C1=O)C(c1ccc(Cl)c(Cl)c1)C1=C(CCC(CN(C)C)C1=O)O2` (stereo not drawn), the hERG blockade is reported as 24.7% (active).
`N=C(CC(=O)Nc1ccccn1)c1ccccc1` was tested, and the hERG blockade was -21.8% (active).
`COc1cc2c(cc1OC)C(CCN)=NCC2` was tested, and the hERG blockade was 26.9% (active).
With `O=C(O)CCn1cnc2c(=S)nc[nH]c21` the hERG blockade was -35.8% (active).
In the case of `Nc1nc2c(ncn2C2CCC(CO)O2)c(=O)n1C(=O)c1ccccc1` (stereo not drawn), the hERG blockade is reported as -28.6% (active).
For `CN(C)CC(C)(C)CN1c2ccccc2Sc2ccccc21`, the hERG blockade was 22.5% (active).
For `CC(=NO)c1ccc2cc(Br)c3ccccc3c2c1`, the hERG blockade was 61.6% (active).
`c1ccc2c(c1)c1ccccc1n2Cn1c2ccccc2c2ccccc21` was tested, and the hERG blockade was -38.4% (active).
